35 compounds from PubChem BioAssay can be followed below.

Calls of active or inactive are those of the source.

The nature of this assay: FRG1 promoter luciferase signal modulators, primary screen, FRG1 inhibition for FSHD, cell-based, C2C12 myotubes, firefly/Renilla luciferase, luminescence (AID 1084). The settings on record: higher = more signal, called active from +8 up or from −8 down.
As to `COCCOC(=O)N1C(=O)[C@@]2(c3cc(C#CCC(C(=O)OC)C(=O)OC)ccc31)[C@H](c1ccccc1OCCO)N1[C@H](c3ccccc3)[C@H](c3ccccc3)OC(=O)[C@H]1[C@@H]2C(N)=O`, the z-score was -0.885 (inactive).

With `CC(C)NC(=O)[C@@H]1c2ccccc2C(=O)N(Cc2ccccc2Cl)[C@H]1c1ccc(CO)cc1`, the z-score was -1.84 (inactive).

On to `COc1ccc(CCNC(=O)[C@@]2(c3ccc([N+](=O)[O-])cc3)CC(=O)N(CC34CC5CC(CC(C5)C3)C4)[C@@H]2c2ccc(CO)cc2)cc1`, for which the z-score was -0.0918 (inactive).

As for `COc1ccc(CCNC(=O)[C@@H]2c3ccccc3C(=O)N(Cc3ccc(OC(F)(F)F)cc3)[C@H]2c2ccc(CO)cc2)cc1`, the z-score was -2.61 (inactive).

In the case of `CCOC(=O)[C@H]1C[C@H]2O[C@@]23C[C@H]1C(=O)N1CCCC1[C@@H]3O[Si](C)(C)C(C)(C)C` (stereo not given in full), the z-score is -0.184 (inactive).

Consider `Cc1cc(C)cc(N2C(=O)CS(=O)(=O)C2c2cccc([N+](=O)[O-])c2)c1` (stereo not given), for which the z-score is -1.47 (inactive).

In the case of `O=C(CS)NCCCCCCNC(=O)[C@H]1C[C@H]2C(=O)N3CCC[C@H]3C(=O)N2[C@H]1c1cccc(OCCO)c1`, the z-score was 0.865 (inactive).

For `C=CC(COC(C)=O)NS(=O)(=O)c1ccc(Br)cc1` (stereo not given), the z-score is -0.747 (inactive).

With `CCCC[C@H]1OB(O)C[C@H]2C1=C(C)C[C@H]1C(=O)N(Cc3ccccc3)C(=O)[C@H]12`, the z-score is 0.758 (inactive).

For `O=C1OCCC/C=C\[C@H]2OC34C=CCN(Cn5nnc6ccccc65)C(=O)[C@H]3N(CCCCCO)C(=O)[C@@H]4C12` (stereo not given in full), the z-score is 0.406 (inactive).

Regarding `CC(C)C[C@@H]1NC(=O)[C@@H]2C[C@H](C(=O)NCCCCCC[N+](C)(C)C)[C@H](c3ccc(O)cc3)N2C1=O`, the z-score was 1.97 (inactive).

As for `CC(C)C[C@@H]1NC(=O)[C@H]2C[C@@H](C(=O)NCCCCCCNC(=O)CS)[C@@H](c3cccc(OCCO)c3)N2C1=O`, the z-score is -0.154 (inactive).

As for `CCOC(=O)C1=CCC(c2ccc([N+](=O)[O-])cc2)N(S(=O)(=O)c2ccc(C)cc2)C1` (stereo not given), the z-score is -2.47 (inactive).

As to `CN(C)CCCNC(=O)[C@@]1(Cc2ccccc2I)c2ccccc2C(=O)N(Cc2ccccc2C(F)(F)F)[C@H]1c1ccc(CO)cc1`, the z-score is -1.1 (inactive).

As to `O=C1OCC=C[C@H]2OC34C=CCN(c5ccc6ccccc6c5)C(=O)[C@H]3N(CCCO)C(=O)[C@@H]4[C@@H]12` (stereo not given in full), the z-score is 0.389 (inactive).

In the case of `CC(=O)NCCCC[C@@H]1NC(=O)[C@H]2C[C@@H](C(=O)NCCCCCC[N+](C)(C)C)[C@@H](c3cccc(OCCO)c3)N2C1=O`, the z-score was 5.18 (inactive).

For the compound `C=CCOC(=O)[C@@H]1[C@H]2C(=O)O[C@H](c3ccccc3)[C@H](c3ccccc3)N2[C@H](c2ccc(OCCOC(=O)[C@@H]3C[C@@H]4C(=O)NCC(=O)N4[C@@H]3c3cccc(OCCO)c3)cc2)[C@@]12C(=O)Nc1ccc(I)cc12`, the z-score was 0.536 (inactive).

Turning to `CC(C)OC(=O)CC(=O)CC(O)c1ccc(C#N)cc1` (stereo not given), the z-score was -0.711 (inactive).

For `C=CCNC(=O)[C@H]1[C@@H]2C(=O)O[C@@H](c3ccccc3)[C@@H](c3ccccc3)N2[C@@H](c2ccc(O)cc2)[C@]12C(=O)N(C(=O)OCCOC)c1ccc(C#CCCO)cc12`, the z-score is -4.26 (inactive).

As for `C=CC[C@@]1(C(=O)O)N=C(c2ccc(OCCCO)cc2)O[C@@H]1c1ccccc1N=[N+]=[N-]`, the z-score is 4.25 (inactive).

Turning to `CC(=O)NCCCC[C@@H]1NC(=O)[C@@H]2C[C@H](C(=O)NCCCCN(C)C)[C@H](c3ccc(O)cc3)N2C1=O`, the z-score was -0.816 (inactive).

As for `CCOC(=O)C1=C[C@@H](CC)N(S(=O)(=O)c2ccc(C)cc2)[C@H]1c1ccccc1`, the z-score was -1.74 (inactive).

Regarding `Cc1ccc([C@H]2[C@H](C(=O)O)[C@H](Sc3ccccc3)[C@@H](C(C)C)N2S(=O)(=O)c2ccc(C)cc2)cc1`, the z-score was -2.58 (inactive).

Consider `COCCOC(=O)N1C(=O)[C@@]2(c3cc(C#CCNC(N)=O)ccc31)[C@H](c1ccc(OCCO)cc1)N1[C@H](c3ccccc3)[C@H](c3ccccc3)OC(=O)[C@H]1[C@@H]2C(=O)N1CCc2cc(OC)c(OC)cc2C1`, for which the z-score was 1.08 (inactive).

Take `C=C[C@@H](COC(C)=O)N(Cc1ccc([N+](=O)[O-])cc1)S(=O)(=O)c1ccc(Br)cc1`: the z-score is -1.5 (inactive).

Take `CCCCC(CC)C(O)C1C=CC2C(=O)N(c3ccccc3)C(=O)C2N1Nc1ccccc1` (stereo not given): the z-score was -0.274 (inactive).

On to `COC(=O)C[C@H]1O[C@]2(C(=O)N(Cc3ccccc3)c3ccc(NC(C)=O)cc32)[C@@H](C)[C@@H]1[Si](C)(C)c1ccc(OC)cc1`, for which the z-score is -1.98 (inactive).

For the compound `COCCOC(=O)N1C(=O)[C@@]2(c3ccccc31)[C@H](C(=O)NC[C@H](O)c1ccccc1)[C@H]1C(=O)O[C@H](c3ccccc3)[C@H](c3ccccc3)N1[C@@H]2c1ccc(OCCO)cc1`, the z-score is -0.31 (inactive).

In the case of `O=C(O)[C@@]1(Cc2ccccc2)N=C(c2ccc(OCCCO)cc2)O[C@H]1c1ccccc1`, the z-score is -3.29 (inactive).

`O=C/C=C/c1ccc2c(c1)OCO2`: the z-score is -0.779 (inactive).

In the case of `CCCC[C@@H]1C[C@H]1[C@@H](NC(=O)c1ccc(-c2ccccc2)cc1)c1ccc(-c2ccccc2)cc1`, the z-score is -1.11 (inactive).

For the compound `C=CCOC(=O)[C@H]1[C@@H]2C(=O)O[C@@H](c3ccccc3)[C@@H](c3ccccc3)N2[C@@H](c2ccc(OCCOC(=O)[C@@H]3C[C@@H]4C(=O)NCC(=O)N4[C@@H]3c3ccc(O)cc3)cc2)[C@]12C(=O)Nc1ccccc12`, the z-score is -1.27 (inactive).

Regarding `O=C1O[C@@H](c2ccccc2)[C@@H](c2ccccc2)N2[C@@H](c3ccc(O)cc3)[C@]3(C(=O)Nc4ccc(C#CC5=CCCCC5)cc43)[C@@H](C(=O)O)[C@H]12`, the z-score was -0.611 (inactive).

With `CC(=O)Nc1cc(Br)ccc1C(=O)O`, the z-score is 0.466 (inactive).

Consider `CC(C)(C)OC(=O)CC[C@@]1(C(=O)O)N=C(c2ccc(OCCCO)cc2)O[C@@H]1c1ccccc1N=[N+]=[N-]`, for which the z-score was 6.94 (inactive).
